Dicer processing: blocks human Dicer maturation of pre-miR-21; 6% of 47,000 active; cat-ELCCA pre-miR-21 Dicer processing, chemiluminescence; active compounds read high; AID 1347074; Q9UPY3; z-score at 25 µM; in the data active = z-score above about 3, passing the limit was not always enough;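 note: higher signal means more uncleaved substrate so more Dicer inhibition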
Each line names hits and unclear results; the compound was inactive in the other large screens. Only a selection was taken, and hits are over-represented in it overall.

N#Cc1c2c(c(N3CCOCC3)n3c1nc1ccccc13)CCCC2	none
C#CCOc1ccc(Cl)cc1C1C2=C(CCCC2=O)NC2=C1C(=O)CCC2	none
O=C(NC(=S)NNc1ncc(C(F)(F)F)cc1Cl)c1ccccc1	none
Fc1cc2[nH]c(=S)[nH]c2cc1Cl	Dicer processing 4.2
O=C(CSc1nnc(-c2ccco2)n1-c1ccccc1Cl)c1ccc(F)cc1	none
COc1cccc(/C=C2/SC(=S)N(C)C2=O)c1O	Dicer processing 7.7
COc1ccc(C2Nc3ccc(C)cc3-c3cc(C)nn32)c(OC)c1 (centres undefined)	none
Cc1ccc2cc(NC(=O)c3cc(C)n(C)n3)ccc2n1	none
CCN(CC)OC(=O)c1ccc(Oc2ccc(Cl)cc2)c([N+](=O)[O-])c1	none
COc1ccc(S(=O)(=O)N(C)C2CCCCC2)cc1-c1nnc2c3ccccc3c(C)nn12	none
CCOC(=O)C(NC(=O)c1ccccc1Cl)(Nc1cccc(C)n1)C(F)(F)F (centres undefined)	none
O=[N+]([O-])c1ccccc1N1CCC(CCCC2CCN(c3ccccc3[N+](=O)[O-])CC2)CC1	none
N#CCC(=O)NNC(=S)Nc1ccc(F)cc1	Dicer processing 3.3
Cn1c(=O)c2c(nc(NCc3ccc4c(c3)OCO4)n2Cc2cccc(Br)c2)n(C)c1=O	none
COC(=O)c1nn(-c2ccc(F)cc2)ccc1=O	none
COc1ccc(Nc2nc(-c3ccncc3)cs2)cc1	none
CSc1sc(C(=O)Nc2ccccc2Cl)cc1-c1nc(-c2ccc(Cl)cc2)cs1	none
O=S(=O)(c1ccc(NC(=S)N/N=C/c2ccccn2)cc1)N1CCCCC1	Dicer processing 4.2
CSC1=C(C#N)C(=O)NC(c2ccccc2O)S1 (centres undefined)	none
CNc1ccc(Br)cc1C(O)c1ccccc1 (centres undefined)	Dicer processing 3.4
O=C(/C=C(\O)c1ccccc1)C(=O)/C=C(\O)c1ccccc1	none
Brc1ccc2c(c1)CN(C1CCCCC1)CO2	none
Cc1cc(NCc2ccc3c(c2)OCO3)ccc1Br	Dicer processing 3.8
COc1ccc(-c2cc(C(F)(F)F)n3nc(N)nc3n2)cc1OC	Dicer processing 5.47
CCC(=O)N1c2ccccc2N=C(c2ccccc2)CC1c1ccccc1 (centres undefined)	none
NC(=O)CCS(=O)CCC(N)=O	none
CCCN1C(=O)C2(/C(=C(/O)c3ccc(OCC)cc3)C(=O)C(=O)N2CCN(C)C)c2ccccc21 (centres undefined)	none
Cn1c(=O)n(CCCOc2ccc(Cl)cc2)c2ccccc21	none
O=C(c1cc2n(n1)C(C(F)(F)F)CC(c1ccc(Cl)cc1)N2)N1CCCC1 (centres undefined)	none
CN(C)c1ccc(C=C(c2ccc(N)cc2)c2ccc(N)cc2)cc1	Dicer processing 6.4
Cc1cccc([N+](=O)[O-])c1-c1c(C)cccc1[N+](=O)[O-]	none
CC(C)NC(=O)O/N=C/c1csc([N+](=O)[O-])c1	none
O=c1c2ccccc2cnn1Cc1ccccc1	none
Cc1ccc(-c2c(C)c(C)nc(N)c2C#N)o1	none
COc1ccc2c(c1)CCc1sc(NC(=O)c3ccco3)nc1-2	Dicer processing 3.1
Fc1cccc(Cl)c1CNC(=S)Nc1ccc(Cl)cc1	none
COc1ccc(S(=O)(=O)N2CCC(C(=O)O)CC2)cc1C(=O)O	none
CCCCC(=O)Nc1sc2c(c1C(N)=O)CCCC2	none
Cc1c2c(=O)n(-c3nc4ccccc4s3)nc-2cc(O)n1Cc1ccccc1	none
C/C(=N\NC(=S)Nc1ccc(C(C)C)cc1)c1ccco1	Dicer processing 3
CCCN1C(=O)C2(/C(=C(/O)c3ccc(Cl)cc3)C(=O)C(=O)N2CCOC)c2ccccc21 (centres undefined)	none
Nc1cc(N)nc(SCCC(=O)O)n1	Dicer processing 3.3
O=C1CCCc2nc(N3CCN(c4ccc(F)cc4)CC3)ncc21	none
CCCC(=O)N(c1ccc2oc(=O)sc2c1)S(=O)(=O)c1ccc(C(=O)O)cc1	none
COc1cc2c(cc1OC)C(c1ccc(F)cc1)CC(=O)N2 (centres undefined)	none
CC(=O)NCc1ccc(S(=O)(=O)NN)cc1	none
O=S1(=O)NC(=NC2CCCCC2)c2ccccc21	none
Cc1nnc(N2C(=O)c3oc4ccccc4c(=O)c3C2c2ccc(C(C)C)cc2)s1 (centres undefined)	none
Cc1cc(C)c2ccc(C3C(=O)c4ccc(O)cc4C3=O)nc2c1 (centres undefined)	Dicer processing 3.1
Cc1ccc(C)n1-c1cc([N+](=O)[O-])ccc1N1CCN(S(=O)(=O)c2cn(C)cn2)CC1	Dicer processing 4.8
COc1ccc(-c2cc3c(=O)oc4ccccc4c3[nH]2)cc1	Dicer processing 4
Cc1onc(-c2c(Cl)cccc2Cl)c1NC(=O)NC(=O)c1c(Cl)cccc1Cl	none
O=C(NC1=C(C(=O)c2ccccc2)N(Cc2ccccc2)S(=O)(=O)c2ccccc21)c1ccccc1	none
N#Cc1cc(-c2nc3ccccc3[nH]2)c(N)n2c1nc1ccccc12	none
COc1ccccc1NC(=O)CSc1cc(C(F)(F)F)cc(C(F)(F)F)c1	none
O=C(Nc1ccc(Oc2ccc(NC(=O)c3ccccc3Cl)cc2)cc1)c1ccccc1Cl	none
COc1ccc(-c2c(C)nn3c(N)c(-c4ccc(Cl)cc4)cnc23)cc1OC	none
CC(C)(C)OC(=O)NC(COCc1ccccc1)C(N)=O (centres undefined)	none
NNC(=S)Nc1cc(C(F)(F)F)ccc1Cl	none
Cc1ccc(-c2nnc3c4ccccc4c(C)nn23)cc1S(=O)(=O)NCc1ccccc1	none
NC(N)=NC(N)=Nc1ccccc1	none
O=S(=O)(c1ccc(Br)s1)N1CCC(C(c2ccccc2)c2ccccc2)CC1	none
COCCN1C(=O)c2oc3ccc(F)cc3c(=O)c2C1c1ccc(O)c(OC)c1 (centres undefined)	none
Cc1cc(C2C(=O)c3ccccc3C2=O)nc2ccccc12	none
FC(F)(F)c1ccc(SCc2ccc(-c3ncns3)cc2)nc1	none
FC(F)(F)c1cc(-c2cccs2)nc2cc(-c3ccco3)nn12	Dicer processing 3.5
CCOC(=O)C1CCCN(S(=O)(=O)c2ccc(C(=O)OC)n2C)C1 (centres undefined)	none
Cc1ccc(C2Oc3ccccc3C3CC(c4ccncc4)=NN32)cc1 (centres undefined)	none
O=C(CSC1=NCCS1)NC1Cc2ccccc2C1	none
NC(=O)COc1ccc(C2=Nc3ccccc3NC(c3ccccc3)C2)cc1 (centres undefined)	none
Cc1ccc(/C(O)=C2/C(=O)C(=O)N(CCCN3CCOCC3)C23C(=O)N(C)c2ccccc23)cc1F (centres undefined)	none
CCCCC(=O)Nc1sc2c(c1C(=O)OCC)CC(C)(C)OC2	none
O=C1c2ccccc2C(=O)N1SSN1C(=O)c2ccccc2C1=O	none
COc1ccccc1NC(=S)NNC(=O)NNC(=S)Nc1ccccc1OC	Dicer processing 4.4
Nc1ccc(-c2nc3c(Cl)c(N)ccc3[nH]2)cc1	Dicer processing 3.4
COc1ccc(OCc2c(C#N)c3ccccc3n2C)cc1	none
Cn1c(NCc2ccccc2)nc2c1c(=O)n(Cc1ccc(F)cc1)c(=O)n2C	none
Cc1ccc(C(=O)c2oc3ccccc3c2N)cc1	none
